Assay results taken from PubChem BioAssay (Tox21).
Records with an inconclusive call do not appear. Where a call stands in place of a potency, no number is given. Active and inactive are the calls of the source. Calls come from the whole dose curve; as a rule, active = well fitted cell-killing curve with a large enough effect in the repeat runs; inconclusive = weak or mixed curves, or effect the other way; inactive = flat fitted curve, though single readings scatter.

What was measured:
[1] = cAMP Responsive Elements (CRE) small molecule antagonists, cell-based qHTS assay: qHTS cell viability counter screen (AID 2060913); note: nearly all actives have a fitted effect of over 40% in size
How it was run: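 Cytotoxicity read in the same wells as the CRE-bla HEK293T antagonist assay: after 3 h compound with 0.25 uM NKH477 final and 2 h beta-lactamase substrate, CellTiter-Glo luminescence measured.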

[2] = cAMP Responsive Elements (CRE) small molecule agonists, cell-based qHTS assay: qHTS cell viability counter screen (AID 2060914);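 note: viability read after 3 h of compound exposure; nearly all actives have a fitted effect of over 50% in size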
How it was run: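 HEK 293T CRE-bla; DMEM + 10% dialyzed FBS, 25 mM HEPES; 18 h pre-incubation; compound 3 h, 37 °C/5% CO2; CellTiter-Glo added after reporter read; luminescence after 30 min RT.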

**Q.** Which Potency [1] does the source give for `CCCCCCCCCOC(=O)c1ccccc1C(=O)OCCCCCCCCC` here?
**A.** Its Potency is “inactive”.

**Q.** And the Potency [2]?
**A.** Its Potency is “inactive”.

**Q.** What does the source list for `Cc1ccc(S(=O)(=O)O)cc1`?
**A.** Potency [1]: inactive; Potency [2]: inactive

**Q.** What does the source list for `CCCC(C)C(O)CC` (stereo not given)?
**A.** Potency [1]: inactive; Potency [2]: inactive

**Q.** With `Nc1ccc2cc(S(=O)(=O)O)cc(O)c2c1N=Nc1ccccc1C(F)(F)F` as the compound, how does the Potency [1] read?
**A.** The Potency was “inactive”.

**Q.** And the Potency [2]?
**A.** Its Potency is “inactive”.

**Q.** Which results are given for `Brc1c2ccccc2cc2ccccc12`?
**A.** Potency [1]: inactive; Potency [2]: inactive
